PPARg SRC3 recr – promotes SRC-3 coactivator recruitment by human PPARgamma; biochemical PPARgamma/SRC-3 coactivator recruitment assay; activation, % at 8 µM; 200,000 tested, 0.26% active; in the data active means activation above about 23%;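 further: 0% = DMSO and 100% = reference agonist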
SRC1 TRFRET art – flags TR-FRET format artefacts in PPARgamma SRC-1 recruitment agonist screen; TR-FRET ratio at 8 µM; 99,000 tested, 0.34% active; TR-FRET detection artefact counter-screen, emission ratio; active compounds read high; AID 1051; in the data active means TR-FRET ratio above about 2300
PPARg SRC2 recr – promotes SRC-2 coactivator recruitment by human PPARgamma; activation, % at 8 µM; 200,000 tested, 0.34% active; PPARgamma LBD-SRC-2 recruitment, biochemical; in the data active means activation above about 22%;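 further: 0% = vehicle and 100% = reference agonist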
PPARg SRC-1 ag – agonists of human PPARgamma SRC-1 coactivator recruitment; PPARgamma-SRC-1 coactivator recruitment biochemical assay; activation, % at 8 µM; 200,000 tested, 0.41% active; AID 631; in the data active means activation above about 19%;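 further: 0% = DMSO and 100% = reference agonist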
SRC3 TRFRET art – TR-FRET artefact, counter-screen to PPARgamma/SRC-3 agonist assay. PPARgamma/SRC-3 format; active compounds read high. TR-FRET ratio at 8 µM. 99,000 tested, 0.39% active. AID 1048
TR-FRET SRC-2 ct – flags TR-FRET format artefacts in PPARgamma SRC-2 recruitment agonist screen. TR-FRET ratio at 8 µM. 200,000 tested, 0.4% active. TR-FRET artefact counter-screen; active compounds read high. AID 1049
An asterisk follows results filed as active; . = no result shown. Sampled rows, rich in hits. Any-hit rate of the full collection: about 0.84%. Unless noted, no stated cut-off is given here; in the data, active means TR-FRET ratio above about 2000; inactive means the rest.

SMILES	PPARg SRC3 recr	SRC1 TRFRET art	PPARg SRC2 recr	PPARg SRC-1 ag	SRC3 TRFRET art	TR-FRET SRC-2 ct
COC(=O)Cn1c(=NC(=O)c2sc3ccccc3c2Cl)sc2cc(S(N)(=O)=O)ccc21	19	2148	17	14	2165*	1991*
COC(=O)c1ccc(C(=O)OC)c(NC(=O)c2cc3ccccc3o2)c1	-4	.	4	24*	.	1501
COC(=O)c1cccc(NC(=O)/C=C/c2ccc([N+](=O)[O-])cc2)c1	0	1916	-1	8	2126*	1720
COc1ccc(-c2cn3c(C)c(C(=O)Nc4ccncc4)sc3n2)cc1	-15	.	1	1	.	1516
COc1ccc(C2CC(c3ccc4ccccc4c3)=NN2C(=O)CSc2ncccn2)cc1 (stereo not given)	-4	1782	9	3	2117*	1608
CCOC(=O)c1sc2nc(C(C)C)c3c(c2c1N)CCC3	1	1548	-2	2	1558	1511
O=C(Nc1ccc(F)cc1F)c1csc(-c2cccs2)n1	6	1858	10	5	1765	2010*
CCCn1c(O)c(C=Nc2ccccc2)sc1=S	-2	1715	-3	-4	1466	1498
COc1ccc(/C(O)=C2\C(=O)C(=O)N(c3cc(C)on3)C2c2cccc(OC)c2OC)cc1C (stereo not given)	15	.	19	16	.	2062*
COC(=O)c1c(NC(=O)COC(=O)c2ccc(C)s2)sc2c1CCCCC2	0	1447	7	-1	1742	1436
CC(C)(C)c1ccc(-c2nnc3sc(-c4ccncc4)nn23)cc1	-7	.	190*	0	.	5672*
OC(C#CCN1CCCC1)(c1ccccc1)c1cccc(F)c1 (stereo not given)	7	1858	26*	1	1768	1613
C=CCC1Cc2c(Br)cccc2C(CC=C)N1 (stereo not given)	2	2057	5	3	1570	2035*
CCOC(=O)Cc1nnc(NC(=O)c2cccc(OCC)c2)s1	4	.	-6	1	.	1642
COc1ccc(C2CC(=O)c3c([nH]c(C(=O)OC(C)C)c3C)C2)cc1OC (stereo not given)	32*	1581	-3	-2	3447*	1553
CSc1ccc(C(=O)C2CCCN(C(=O)c3cc4cc(F)ccc4[nH]3)C2)cc1 (stereo not given)	2	2545*	9	9	2454*	2021*
COCCCNc1nnc(Cc2ccccc2)c2ccccc12	2	1985	3	6	1742	1694
Cc1ccc(-c2cc(-c3ccccc3)c(C#N)c(N)n2)o1	-4	.	5	8	.	1836
O=C(COC(=O)C1CCN(S(=O)(=O)c2cccs2)CC1)c1ccc2c(c1)OCCO2	-11	.	-7	-6	.	2115*
CN(NC(=O)/C=C/C(=O)O)c1ncc(C(F)(F)F)cc1Cl	-7	1826	-4	-5	1315	1690
COc1ccc2c(-c3ccccc3)cc(SCC(=O)NC(N)=O)nc2c1	33*	1656	9	-4	4477*	1589
CCCCSc1nnc([C@H](C)NC(=O)OC(C)(C)C)o1	-7	.	39*	1	.	2298*
O=C(CSc1ncnc2c1oc1ccccc12)NCC1CCCO1 (stereo not given)	131*	.	110*	95*	.	3902*
CCOC(=O)N1C2C=C(C)[C@@H]2[C@@H]2CC(=O)N21 (stereo not given in full)	0	1624	2	-3	1363	1536
O=C1C2C3C=CC(C3)C2C(=O)N1Nc1c(Cl)cc(Cl)cc1Cl (stereo not given)	8	1931	2	0	1720	1397
SMILES	PPARg SRC3 recr	SRC1 TRFRET art	PPARg SRC2 recr	PPARg SRC-1 ag	SRC3 TRFRET art	TR-FRET SRC-2 ct
CCCCc1nnc(NC(=O)COC)s1	-1	1732	3	-10	1535	1358
CCCCC(CC)Cn1c2nc3ccccc3nc2c2c(=N)oc(C)nc21 (stereo not given)	-7	.	48*	-4	.	2312*
COc1ccc(OC)c(/C=N\NC(=O)CC(=O)NCCc2ccccc2)c1	4	2318*	10	7	1704	1584
O=C(O)/C=C/c1ccc(S(=O)(=O)Nc2ccc(C(=O)NCC(=O)O)cc2)cc1	3	1713	-4	-9	1449	1450
Cc1cc(Cl)ccc1Oc1ncnc2oc(-c3ccccc3)cc12	62*	.	10	5	.	1479
Fc1ccc2nc(Nc3nc4cc5c(cc4s3)OCO5)sc2c1	-8	1631	4	-6	1305	1428
NNc1nc2cccnc2n(CCNc2ncc(C(F)(F)F)cc2Cl)c1=O	2	1823	1	-6	1447	1488
Cc1cnc(NC(=O)c2ccc(OCC3CCCO3)cc2)s1 (stereo not given)	7	1826	4	12	1284	1718

Screening data from PubChem.
